Source: PubChem (National Center for Advancing Translational Sciences (NCATS))
IL-1B inflam inh: qHTS for Inhibitors of Inflammasome Signaling: IL-1-beta AlphaLISA Primary Screen. 360,000 tested, 4.7% active. activity change, % at 57.5 µM. THP-1 LPS/ATP IL-1B secretion, AlphaLISA, 16 h; hits give low values. AID 743279, 2014; in the data active means activity change below about -50%; inconclusive means mostly about -30% to -49%
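Secreted IL-1B measured by AlphaLISA bead assay after 16 h compound exposure of THP-1 cells; compounds (final up to 57.5 uM) added 1 h before LPS (250 ng/mL) and ATP (1.25 mM) stimulation; lower signal means less secretion.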
ELG1 DNA repair: qHTS screen for small molecules that inhibit ELG1-dependent DNA repair in human embryonic kidney (HEK293T) cells expressing luciferase-tagged ELG1; HEK293T ELG1-luciferase reporter, luminescence, 16 h; DNA damage induced by 5-fluorouridine; Potency, µM (titrated, usually from 46.1 µM), inactives show at the top dose activity change, negative = inhibition, hits mostly inhibitors; 330,000 tested, 2.3% active; AID 504467, 2011; further: potency means the concentration at half of the fitted maximal effect; nearly all actives have a fitted effect of over 55% in size
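Step one: seed 2,000 cells per well. Step two: pin-transfer compound or DMSO alongside 5-fluorouridine. Step three: incubate 16 hr, 37 °C, 5% CO2. Step four: add ONE-Glo, wait 30 min, read luminescence.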
HT1080 IDH1KD tx: qHTS for induction of synthetic lethality in tumor cells producing 2HG: qHTS for the HT-1080-IDH1KD cell line; 360,000 tested, 2% active; AID 686971, 2013; HT-1080 IDH1 knockdown viability, ATP luminescence, 48 h; Potency, µM (doses to about 46.1 µM), inactives show at the highest dose activity, negative = toxicity, usual class: cytotoxic;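 further: potency means the concentration at half of the fitted maximal effect; 0% = DMSO wells and -100% = cell-free medium wells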
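IDH1KD HT-1080 cells, 750/well, RPMI + 5% FBS; compound pinned after 2 h settling; 48 h, 37 °C; CellTiter-Glo luminescence; % activity normalised to DMSO and no-cell wells; curves fitted, classed by r2 and efficacy.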
HT1080NT lethal: qHTS for induction of synthetic lethality in tumor cells producing 2HG: qHTS for the HT-1080-NT fibrosarcoma cell line | HT-1080-NT fibrosarcoma viability, CellTiter-Glo ATP luminescence, 48 h | AID 686970, 2013 | 360,000 tested, 1.6% active | Potency, µM (titrated, usually from 46.1 µM), for inactives: top-dose activity, negative = less viability, actives largely listed as cytotoxic;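 further: NT is the 2HG producing partner of a matched IDH1 knockdown line; potency means the concentration at half of the fitted maximal effect; 0% = DMSO-treated cells and -100% = media-only wells without cells; nearly all actives have a fitted effect of over 55% in size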
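Compounds were tested in concentration-response format on HT-1080-NT cells for 48 hours at 37 degrees C. Cell viability came from CellTiter-Glo luminescence; curves were classified by r2, response magnitude and activity.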
DT40 TDP1 CPT: qHTS for Inhibitors of human tyrosyl-DNA phosphodiesterase 1 (TDP1): qHTS in cells in presence of CPT; chicken DT40 Tdp1-/-;hTDP1 cells + 20 nM CPT, ATP luminescence, 48 h; Potency, µM (highest dose often 46.2 µM), for the others: top-dose activity change, negative = growth inhibition, actives largely listed as inhibitors; 420,000 tested, 12% active; further: potency means the concentration at half of the fitted maximal effect; nearly all actives have a fitted effect of over 55% in size
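Cell growth measured by CellTiter-Glo luminescence after a minimum 48 h, 37 C compound exposure with 20 nM CPT in Tdp1-knockout DT40 cells stably expressing hTDP1, seeded 400/well; qHTS titration format.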
DT40 TDP1 no CPT: qHTS for Inhibitors of human tyrosyl-DNA phosphodiesterase 1 (TDP1): qHTS in cells in absence of CPT | DT40 Tdp1-/- hTDP1 cells, no CPT, ATP luminescence, 48 h | 420,000 tested, 15% active | AID 686978, 2013 | Potency, µM (highest dose often 46.2 µM), without a hit: at the top dose activity change, negative = growth inhibition, actives largely listed as inhibitors; further: potency means the concentration at half of the fitted maximal effect; nearly all actives have a fitted effect of over 55% in size
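DT40 Tdp1-/-;hTDP1 cells, no CPT (DMSO vehicle only), 400 cells/well; compounds pin-transferred; ≥48 hr, 37 °C; CellTiter-Glo 30 min RT dark, luminescence read.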
An asterisk follows results filed as active; ? = inconclusive; · = no result given; [ ] = another dose, or the depositor's remark. Sampled rows, rich in hits. Any-hit rate of the full collection: about 19%. Unless noted, the call rests on the fitted dose curve; in most records, active means well fitted curve in the direction sought with a large enough effect; inconclusive means small, poorly fitted or top-dose-only effect, or another doubt; inactive means no such curve, though single readings can be large; an effect the other way counts as inactive or inconclusive. Unless noted, on the % scale 0 is the no-effect control and ±100 the full control effect.

SMILES	IL-1B inflam inh	ELG1 DNA repair	HT1080 IDH1KD tx	HT1080NT lethal	DT40 TDP1 CPT	DT40 TDP1 no CPT
C=C(C(=O)c1ccccc1)C(C(=C)C(=O)c1ccccc1)c1ccc(OC)cc1	-61*	16µM*	-6%	4%	10µM*	5.2µM*
CC(=O)N1c2ccc(S(=O)(=O)NCCC(=O)Nc3ccc(C)c(F)c3)cc2CC1C (stereo not given)	55	-1%	-5%	1%	?	21µM*
COc1cccc(CNC(=O)c2c(OC)cc(=O)n3c2CCN(C(=O)c2ccoc2C)CC3)c1	·	·	·	·	10%	-1%
Cc1csc(NC(=O)Cc2ccc(Cl)cc2)n1	20	·	-1%	-4%	-22%	-14%
O=C(NCCCCc1ccccc1)Nc1cccc(F)c1	-99*	-1%	?	?	?	23µM*
CCOC(=O)c1cnc2ccc(C)cc2c1NCCO	-16	-29%	-14%	-1%	-8%	-17%
Cc1cccc(N2C(=O)CC(Sc3ncn[nH]3)C2=O)c1 (stereo not given)	18	-1%	18%	13%	1.8µM*	1.8µM*
Cc1ccn2c(=O)c(NC(=O)c3ccc4c(c3)OCO4)c(C)nc2c1	?	·	0%	3%	-7%	-24%
CC1(C)Cc2ccccc2-c2n[nH]c(=S)n21	2	-11%	11µM*	14µM*	?	23µM*
Cc1ccc(S(=O)(=O)N2CCC(=O)N(CCOC(=O)Nc3cc(C)cc(C)c3)CC2)cc1	-12	-24%	0%	-6%	16µM*	?
Cc1cccc(NC(=O)c2cc(S(=O)(=O)NCc3ccc4c(c3)OCO4)ccc2F)c1C	·	·	·	·	-7%	-22%
COC(=O)c1c(C(=O)OC)c(-c2ccc(Cl)cc2)n2c1CS(=O)(=O)C2	1	1%	-5%	-5%	21µM*	21µM*
COc1ccc(NCc2cccn2-c2nnc(N3CCOCC3)s2)c(OC)c1	·	·	·	·	-26%	-22%
COCCCNC(=O)c1ccc2c(c1)N(Cc1ccccc1)C(=O)c1ccccc1S2	·	·	·	·	4%	1%
O=C(N/N=C/c1cc(Br)c(Br)o1)c1cccnc1	6	-14%	?	?	16µM*	18µM*
COc1ccc2c(Cl)c(C(=O)N/N=C/c3c(C)[nH]c4ccccc34)sc2c1	-1	23µM*	?	-29%	?	?
Cc1cccn2c(=O)c(/C=C(\C#N)C(=O)NCc3ccco3)c(N3CCCC(C)C3)nc12 (stereo not given)	-53*	?	14%	22%	?	?
Cc1ccccc1NC(=O)NCCc1c[nH]c2ccccc12	-12	?	19%	20%	-1%	?
O=C(c1ccc(Cl)cc1)c1c[nH]c(C(=O)C(Cl)(Cl)Cl)c1	-112*	9%	10%	5%	12µM*	12µM*
COC(=O)c1sccc1NC(=O)CN(C)NS(=O)(=O)c1ccc([N+](=O)[O-])cc1	-28	29%	10%	8%	?	?
COc1cc(NC(=O)N2CCN(c3cc(-c4noc(C)n4)ccc3C)CC2)cc(OC)c1OC	·	·	·	·	-3%	-3%
N#CC1=C(SCC(=O)NC23CC4CC(CC(C4)C2)C3)NC(=O)C(C#N)C12CCCCC2 (stereo not given)	?	13µM*	?	?	18µM*	23µM*
CC(C)(C)C1CCC2(CC1)C(C#N)=C(SCC(=O)NC1CCCCC1)NC(=O)C2C#N (stereo not given)	-25	?	7%[9.24 µM]	?	21µM*	16µM*
CN(C[C@H](c1ccccc1)N(C[C@H](Cc1ccccc1)N(CCc1ccccc1)N=O)N=O)N=O	-3	-3%	3%	2%	18µM*	?
Cc1ccc(-n2c(C)cc(/C=N/Nc3ccc([N+](=O)[O-])cn3)c2C)cc1	-11	?	-5%	-17%	-16%	-26%
SMILES	IL-1B inflam inh	ELG1 DNA repair	HT1080 IDH1KD tx	HT1080NT lethal	DT40 TDP1 CPT	DT40 TDP1 no CPT
Cc1cc(C)c2c(=O)n3c(nc2c1)C(Cc1ccc(O)cc1)NC(=O)c1cccnc1-3 (stereo not given)	-14	·	-23%	-28%	?	18µM*
COc1ccc(CNC(=O)c2ccc(N3CCC4(CC3)CC(c3ccc(Cl)cc3)=NO4)c(NC(=O)c3ccccc3)c2)cc1	-2	·	9%	11%	-12%	-15%
O=C(Nc1ccccc1F)c1cc(-c2ccco2)nc2ccccc12	10	·	-7%	-3%	?	?
O=C(O)c1ccc(Nc2nc3ccccc3n3cnnc23)cc1	·	·	·	·	?	7.3µM*
Fc1cccc(-c2cncc(N3CCN(CCN4CCCC4)CC3)n2)c1	-9	·	?	-21%	?	?
Cc1ccc(NC(=O)CCNS(=O)(=O)c2ccc3c(c2)CCC(=O)N3)cc1F	-15	9%	-3%	0%	-1%	?
C(=C\c1ccccc1)/CN1CCN(C(c2cc3ccccc3o2)c2nnnn2Cc2ccccc2)CC1 (stereo not given)	2	·	9%	18%	?	16µM*
O=C(CSc1nnc(C2CC2)n1C1CC1)N1CCN(c2ccc(O)cc2)CC1	-3	·	-15%	-22%	1%	-6%
Cc1ccc(-c2cnc3c(c2)C(=O)N([C@H](C)CO)C[C@H](C)[C@@H](CN(C)Cc2ccccc2F)O3)cc1	-25	·	13%	-16%	?	?
COc1ccccc1NS(=O)(=O)/C=C/c1ccccc1	7	0%	-4%	-3%	?	-19%
COc1ccc(-c2nc(-c3ccccc3)c(-c3cc([N+](=O)[O-])ccc3C)[nH]2)cc1O	-1	?	?	?	?	15µM*
O=C(NCc1ccc(Cl)cc1)C1CCN(C(=O)c2ccc(Cl)cc2)CC1	-13	-14%	-7%	-3%	?	?
COc1ccc(CCNC(=O)c2cnn(-c3cccc(C)c3)c2C2CCN(C(=O)OC(C)(C)C)CC2)cc1OC	·	·	·	·	?	15µM*
O=C(NNc1ccc(O)cc1)c1ccc(Br)cc1	31	5.8µM*	4.1µM*	?	21µM*	12µM*
CCOCc1c(C(=O)OCC(=O)Nc2ccc(C)c(S(=O)(=O)N(C)C)c2)oc2ccccc12	3	-19%	1%	-1%	?	21µM*
COc1cc(/C=C/c2nc3ccccc3c(=O)[nH]2)ccc1O	?	·	?	-30%	?	16µM*
O=C(Nc1ccccc1)c1ccc(=O)n(Cc2ccc(F)c(F)c2)c1	12	-1%	-13%	7%	-17%	-28%
